# Of roughly 7,900 targets only a part is listed; those with a hit were picked by preference. About 0.6% of all pairs of compound and target were hits. Values without a mark were called inactive.
# Key:
# Assay in all cases: log2 fold change, soluble protein after heating vs DMSO (PISA); higher = thermal stabilisation; K562 cells, 10 uM, 30 min; active = over 0.2 and 3.5 SD of the protein, either way, in both replicates (recomputed)
# [1] = compound: NC(=O)Nc1cc(-c2cccc(F)c2)sc1C(=O)N[C@H]1CCCNC1
# Method in brief: (§1)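 Thermal stability values are relative to control samples and come from duplicates. They are expressed as log2 fold changes. For measurement, K562 cells (2×10^6 cells/mL) received 10 μM compound for 30 min, and aliquots were heated for 3 min over 48°C-58°C, pooled, and extracted at 4°C in PBS with 0.5% NP-40. Soluble protein, the supernatant after 21,000xg for 90 min, was quantified by TMTpro 16plex LC-MS/MS with equalised channel sums.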
# [2] = compound: NC(=O)c1cnc(N[C@@H]2CCCC[C@@H]2N)nc1Nc1cccc(-n2nccn2)c1
# Method in brief: as §1
# [3] = compound: NC1(c2ccc(-c3nc4ccn5c(=O)[nH]nc5c4cc3-c3ccccc3)cc2)CCC1
# Method in brief: as §1
# [4] = compound: NCC(=O)Nc1ccc(-n2nc(C(F)(F)F)cc2-c2ccc3c(ccc4ccccc43)c2)cc1
# Method in brief: as §1
# entinostat = compound: Nc1ccccc1NC(=O)c1ccc(CNC(=O)OCc2cccnc2)cc1 [entinostat]
# Method in brief: as §1
# vorinostat = compound: O=C(CCCCCCC(=O)Nc1ccccc1)NO [vorinostat]
# Method in brief: as §1
# citarinostat = compound: O=C(CCCCCCNC(=O)c1cnc(N(c2ccccc2)c2ccccc2Cl)nc1)NO [citarinostat]
# Method in brief: as §1
# silmitasertib = compound: O=C(O)c1ccc2c(c1)nc(Nc1cccc(Cl)c1)c1ccncc12 [silmitasertib]
# Method in brief: as §1
# [5] = compound: O=C1NC(=O)C(c2cnc3ccccn23)=C1c1cn2c3c(cc(F)cc13)CN(C(=O)N1CCCCC1)CC2
# Method in brief: as §1
# [6] = compound: c1cc(OCCN2CCCCC2)cc(-c2n[nH]c3ccc(-c4nnc[nH]4)cc23)c1
# Method in brief: as §1
# entospletinib = compound: c1cn2cc(-c3ccc4cn[nH]c4c3)nc(Nc3ccc(N4CCOCC4)cc3)c2n1 [entospletinib]
# Method in brief: as §1
# Sequence of UniProt Q10570 (Q10570 whole entry, looked up): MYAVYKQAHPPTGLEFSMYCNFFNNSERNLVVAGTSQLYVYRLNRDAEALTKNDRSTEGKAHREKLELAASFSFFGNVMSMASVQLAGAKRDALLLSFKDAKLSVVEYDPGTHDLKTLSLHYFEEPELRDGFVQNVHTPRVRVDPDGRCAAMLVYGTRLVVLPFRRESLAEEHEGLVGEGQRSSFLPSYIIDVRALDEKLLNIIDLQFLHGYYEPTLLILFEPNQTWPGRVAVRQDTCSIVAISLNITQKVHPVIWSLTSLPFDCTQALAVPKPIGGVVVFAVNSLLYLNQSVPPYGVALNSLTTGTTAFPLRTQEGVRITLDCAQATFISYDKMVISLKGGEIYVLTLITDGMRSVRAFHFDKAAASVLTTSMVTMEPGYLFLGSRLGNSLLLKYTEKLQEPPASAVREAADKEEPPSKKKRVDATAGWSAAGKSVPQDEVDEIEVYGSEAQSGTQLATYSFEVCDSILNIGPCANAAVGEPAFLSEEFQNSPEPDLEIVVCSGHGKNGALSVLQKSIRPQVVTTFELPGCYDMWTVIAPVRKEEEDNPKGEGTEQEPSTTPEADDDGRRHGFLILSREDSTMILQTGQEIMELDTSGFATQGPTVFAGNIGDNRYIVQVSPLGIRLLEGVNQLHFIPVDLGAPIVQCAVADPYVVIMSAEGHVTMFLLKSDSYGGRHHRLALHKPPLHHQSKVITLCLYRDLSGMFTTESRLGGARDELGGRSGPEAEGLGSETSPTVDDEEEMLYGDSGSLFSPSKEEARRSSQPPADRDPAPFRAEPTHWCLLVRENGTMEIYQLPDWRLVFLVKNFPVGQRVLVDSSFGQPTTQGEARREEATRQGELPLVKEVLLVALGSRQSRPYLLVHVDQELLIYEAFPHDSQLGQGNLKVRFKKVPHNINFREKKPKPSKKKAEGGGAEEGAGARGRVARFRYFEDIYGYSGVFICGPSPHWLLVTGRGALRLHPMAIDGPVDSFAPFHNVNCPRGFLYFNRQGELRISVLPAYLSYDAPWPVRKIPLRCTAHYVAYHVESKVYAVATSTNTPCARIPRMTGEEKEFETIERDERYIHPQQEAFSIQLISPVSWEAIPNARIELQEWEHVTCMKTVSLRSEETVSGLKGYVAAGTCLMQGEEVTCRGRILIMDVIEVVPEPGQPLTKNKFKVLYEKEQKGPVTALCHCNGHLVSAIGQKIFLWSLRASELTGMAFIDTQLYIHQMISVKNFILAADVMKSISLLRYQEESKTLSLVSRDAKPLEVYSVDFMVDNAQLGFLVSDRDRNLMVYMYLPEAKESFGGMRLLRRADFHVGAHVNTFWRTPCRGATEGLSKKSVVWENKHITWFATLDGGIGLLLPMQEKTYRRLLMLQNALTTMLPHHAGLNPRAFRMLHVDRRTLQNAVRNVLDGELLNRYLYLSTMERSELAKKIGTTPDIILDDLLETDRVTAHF
# Sequence of UniProt P30305 (P30305 whole entry, looked up): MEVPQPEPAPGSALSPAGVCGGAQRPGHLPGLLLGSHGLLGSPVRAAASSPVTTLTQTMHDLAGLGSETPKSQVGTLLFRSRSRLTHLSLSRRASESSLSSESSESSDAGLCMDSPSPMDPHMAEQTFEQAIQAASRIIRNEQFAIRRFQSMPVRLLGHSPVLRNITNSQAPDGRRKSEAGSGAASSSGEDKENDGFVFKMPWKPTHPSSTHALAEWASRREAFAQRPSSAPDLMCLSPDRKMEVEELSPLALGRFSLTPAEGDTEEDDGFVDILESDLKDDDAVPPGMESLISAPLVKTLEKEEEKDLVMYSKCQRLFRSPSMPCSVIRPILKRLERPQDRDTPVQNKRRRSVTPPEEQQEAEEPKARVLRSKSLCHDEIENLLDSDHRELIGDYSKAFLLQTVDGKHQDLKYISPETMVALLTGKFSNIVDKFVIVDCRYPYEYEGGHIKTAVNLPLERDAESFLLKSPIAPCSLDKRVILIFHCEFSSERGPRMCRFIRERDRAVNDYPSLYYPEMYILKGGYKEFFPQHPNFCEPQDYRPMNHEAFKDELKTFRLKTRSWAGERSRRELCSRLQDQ
# Sequence of UniProt Q9Y6K0 (Q9Y6K0 whole entry, looked up): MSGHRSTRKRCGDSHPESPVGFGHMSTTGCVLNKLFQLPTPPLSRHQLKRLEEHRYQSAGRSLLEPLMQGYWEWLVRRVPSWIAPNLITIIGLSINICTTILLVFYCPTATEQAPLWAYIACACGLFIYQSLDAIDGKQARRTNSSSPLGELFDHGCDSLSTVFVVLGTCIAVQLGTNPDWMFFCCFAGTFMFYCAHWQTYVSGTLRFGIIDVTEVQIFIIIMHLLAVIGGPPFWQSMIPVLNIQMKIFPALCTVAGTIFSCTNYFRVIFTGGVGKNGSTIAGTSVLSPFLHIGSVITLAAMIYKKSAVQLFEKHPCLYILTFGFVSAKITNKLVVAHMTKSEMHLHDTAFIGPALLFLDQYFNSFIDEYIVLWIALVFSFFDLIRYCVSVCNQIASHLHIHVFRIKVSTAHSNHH
# Sequence of UniProt Q00534 (Q00534 whole entry, looked up): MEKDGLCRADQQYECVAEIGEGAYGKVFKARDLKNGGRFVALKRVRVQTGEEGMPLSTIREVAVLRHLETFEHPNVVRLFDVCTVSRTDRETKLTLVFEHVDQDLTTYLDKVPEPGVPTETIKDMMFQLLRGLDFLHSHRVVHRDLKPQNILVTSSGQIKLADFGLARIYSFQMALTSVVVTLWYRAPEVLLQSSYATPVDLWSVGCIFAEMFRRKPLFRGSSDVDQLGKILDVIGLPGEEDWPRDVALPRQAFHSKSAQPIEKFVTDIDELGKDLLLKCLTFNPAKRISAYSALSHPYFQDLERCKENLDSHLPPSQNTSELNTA
# Sequence of UniProt P00915 (P00915 whole entry, looked up): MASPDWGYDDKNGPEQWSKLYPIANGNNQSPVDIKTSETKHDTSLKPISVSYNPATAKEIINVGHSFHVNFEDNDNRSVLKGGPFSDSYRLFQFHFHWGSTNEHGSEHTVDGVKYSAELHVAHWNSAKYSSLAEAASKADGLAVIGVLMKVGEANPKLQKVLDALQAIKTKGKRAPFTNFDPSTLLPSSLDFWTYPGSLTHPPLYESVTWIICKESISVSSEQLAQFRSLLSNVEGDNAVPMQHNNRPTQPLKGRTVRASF
# Sequence of UniProt Q8N684 (Q8N684 whole entry, looked up): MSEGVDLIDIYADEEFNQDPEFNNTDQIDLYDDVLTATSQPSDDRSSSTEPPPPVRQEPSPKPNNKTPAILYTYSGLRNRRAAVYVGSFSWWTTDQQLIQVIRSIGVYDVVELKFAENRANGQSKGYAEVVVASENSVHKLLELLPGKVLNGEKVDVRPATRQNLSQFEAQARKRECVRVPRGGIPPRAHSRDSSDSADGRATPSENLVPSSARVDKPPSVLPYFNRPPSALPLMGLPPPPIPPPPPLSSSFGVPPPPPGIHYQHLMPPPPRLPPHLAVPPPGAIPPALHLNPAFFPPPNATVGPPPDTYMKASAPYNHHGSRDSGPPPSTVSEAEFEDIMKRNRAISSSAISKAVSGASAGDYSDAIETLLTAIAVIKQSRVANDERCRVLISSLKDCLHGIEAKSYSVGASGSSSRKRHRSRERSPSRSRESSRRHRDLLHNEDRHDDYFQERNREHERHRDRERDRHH
# Sequence of UniProt P15954 (P15954 whole entry, looked up): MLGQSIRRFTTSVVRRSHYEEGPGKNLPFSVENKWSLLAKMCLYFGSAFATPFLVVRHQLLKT
# Sequence of UniProt Q8N163 (Q8N163 whole entry, looked up): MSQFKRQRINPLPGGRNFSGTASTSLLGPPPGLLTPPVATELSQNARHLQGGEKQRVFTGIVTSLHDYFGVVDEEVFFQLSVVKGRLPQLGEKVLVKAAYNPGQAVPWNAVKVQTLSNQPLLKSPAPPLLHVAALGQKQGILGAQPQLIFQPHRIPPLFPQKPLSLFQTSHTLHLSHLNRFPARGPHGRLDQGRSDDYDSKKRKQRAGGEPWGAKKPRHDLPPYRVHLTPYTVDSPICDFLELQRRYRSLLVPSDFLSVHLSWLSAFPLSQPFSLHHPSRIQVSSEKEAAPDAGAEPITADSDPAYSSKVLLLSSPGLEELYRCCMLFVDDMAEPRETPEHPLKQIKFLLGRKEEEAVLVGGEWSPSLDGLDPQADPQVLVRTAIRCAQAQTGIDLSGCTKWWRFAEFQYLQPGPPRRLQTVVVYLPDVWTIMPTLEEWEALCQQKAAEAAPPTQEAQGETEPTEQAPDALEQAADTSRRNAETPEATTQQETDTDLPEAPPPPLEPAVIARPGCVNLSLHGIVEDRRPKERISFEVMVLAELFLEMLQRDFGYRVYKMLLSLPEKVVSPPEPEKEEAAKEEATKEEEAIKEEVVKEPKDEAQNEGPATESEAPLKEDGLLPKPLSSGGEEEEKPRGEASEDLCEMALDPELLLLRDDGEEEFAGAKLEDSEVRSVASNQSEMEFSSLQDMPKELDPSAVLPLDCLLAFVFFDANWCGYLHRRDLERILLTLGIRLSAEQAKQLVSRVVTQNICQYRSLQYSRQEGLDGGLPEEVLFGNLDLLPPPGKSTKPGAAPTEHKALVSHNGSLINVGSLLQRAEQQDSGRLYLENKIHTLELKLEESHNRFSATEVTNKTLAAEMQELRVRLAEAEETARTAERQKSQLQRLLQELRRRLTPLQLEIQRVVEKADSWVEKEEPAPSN
# Sequence of UniProt P86791 (P86791 whole entry, looked up): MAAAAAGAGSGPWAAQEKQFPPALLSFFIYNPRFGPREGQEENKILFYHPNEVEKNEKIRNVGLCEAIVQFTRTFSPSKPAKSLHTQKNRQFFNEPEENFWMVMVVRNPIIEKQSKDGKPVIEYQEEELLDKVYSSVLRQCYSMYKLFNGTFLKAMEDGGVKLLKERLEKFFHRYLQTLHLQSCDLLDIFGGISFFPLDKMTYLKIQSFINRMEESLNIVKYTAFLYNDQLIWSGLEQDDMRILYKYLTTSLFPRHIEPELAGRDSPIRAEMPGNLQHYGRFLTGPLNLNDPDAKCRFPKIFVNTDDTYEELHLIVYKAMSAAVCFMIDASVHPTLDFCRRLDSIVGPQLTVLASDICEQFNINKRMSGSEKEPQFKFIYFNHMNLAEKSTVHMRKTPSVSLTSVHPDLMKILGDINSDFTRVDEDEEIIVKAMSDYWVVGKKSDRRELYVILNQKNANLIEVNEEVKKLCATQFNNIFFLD
Target,log2 fold change [1],log2 fold change [2],log2 fold change [3],log2 fold change [4],log2 fold change (entinostat),log2 fold change (vorinostat),log2 fold change (citarinostat),log2 fold change (silmitasertib),log2 fold change [5],log2 fold change [6],log2 fold change (entospletinib)
CASTOR2 (UniProt A6NHX0),0.076,0.113,-0.034,0.06,-0.072,0.056,0.04,-0.03,-0.005,0.076,-0.104
CHAC2 (UniProt Q8WUX2),0.022,-0.019,-0.008,-0.028,-0.017,-0.016,-0.232,0.022,-0.03,0.419 (active),0.323
CNN3 (UniProt Q15417),-0.051,-0.125,-0.124,-0.144,0.091,0.023,0.047,0.047,-0.032,-0.001,-0.022
CAMSAP1 isoform 3 (UniProt Q5T5Y3),0.124,-0.048,-0.172,-0.466 (active),-0.29,-0.078,0.045,0.064,-0.028,-0.013,-0.003
CCDC9 (UniProt Q9Y3X0),0.021,0.034,0.121,0.02,-0.088,-0.051,-0.069,-0.051,0.021,-0.015,0.115
CDC123 (UniProt O75794),-0.029,0.045,-0.077,-0.01,0.026,0.032,0.045,-0.048,0.011,-0.056,-0.081
CDC42BPB (UniProt Q9Y5S2),-0.205,0.054,-0.254,-0.012,0.155,0.06,0.085,-0.087,-0.057,-0.201,-0.245
COX7C (UniProt P15954),0.009,0.048,-0.013,0.046,0.014,-0.017,0.079,-0.003,-0.089,-0.059,-0.074
CA1 (UniProt P00915),0.01,0.011,-0.013,0.012,-0.011,0.221 (active),0.074,0.013,-0.014,-0.029,0.018
CASP8 isoform 9 (UniProt Q14790),-0.06,-0.051,-0.186,-0.151,-0.119,-0.021,-0.048,0.12,0.008,0.009,0.005
CDK6 (UniProt Q00534),-0.004,-0.082,-0.017,-0.003,0.009,0.005,-0.006,0.131,0.146,0.017,0.036
CDK5RAP1 (UniProt Q96SZ6),-0.107,0.047,-0.114,0.199,-0.008,-0.089,-0.055,0.06,-0.023,-0.031,0.03
CPSF1 (UniProt Q10570),0.024,0.069,0.059,0.006,-0.023,0.012,-0.025,0.052,0.099,-0.139,0.037
COX5A (UniProt P20674),0.019,0.103,0.117,0.024,0.024,-0.078,-0.041,-0.055,-0.228,-0.046,0.132
CPSF7 isoform 3 (UniProt Q8N684),-0.063,0.025,0.027,0.013,-0.023,0.01,0.001,-0.069,0.054,-0.035,-0.011
CERS2 (UniProt Q96G23),-0.015,0,-0.103,-0.019,0.04,0.057,0.035,-0.018,0.027,-0.087,-0.018
COX15 (UniProt Q7KZN9),0.003,-0.009,-0.043,-0.013,0.004,-0.017,0.048,0.022,0.028,-0.064,-0.169
CSNK1A1 (UniProt P48729),-0.067,-0.001,0.031,0.019,0.023,-0.087,0.016,0.048,0.243,-0.084,0.009
CDC26 (UniProt Q8NHZ8),0.034,0.352,0.152,0.704 (active),0.097,0.019,-0.025,-0.003,0.007,-0.003,0.023
CDKN2AIP (UniProt Q9NXV6),0.003,0.044,-0.018,-0.026,0.017,0.027,0.013,0.026,0.022,-0.071,-0.014
CDC25B isoform 4 (UniProt P30305),-0.04,-0.07,-0.157,0.088,0.047,0.071,0.115,0.054,0.014,-0.123,-0.013
CSNK2A2 (UniProt P19784),-0.069,0.008,-0.052,0.069,-0.015,0.086,0.011,0.873 (active),-0.076,0.022,0.096
COPS8 (UniProt Q99627),0.02,0.038,-0.042,0.043,0.034,0.041,0.056,0.044,-0.077,0.018,0
CLPP (UniProt Q16740),0.044,-0.027,0.027,-0.008,0.029,-0.05,0.027,0.007,0.096,-0.031,0.01
CPSF3 (UniProt Q9UKF6),0.001,-0.05,-0.032,-0.058,-0.002,0.016,0.026,0.129,-0.006,-0.075,0
CLPTM1L (UniProt Q96KA5),-0.007,0.007,-0.148,-0.019,0.025,0.023,0.044,0.02,-0.072,0.002,-0.025
CDC37L1 (UniProt Q7L3B6),-0.061,-0.074,0.018,0.033,-0.011,-0.017,-0.064,0.07,-0.022,-0.102,0.042

Target,log2 fold change [1],log2 fold change [2],log2 fold change [3],log2 fold change [4],log2 fold change (entinostat),log2 fold change (vorinostat),log2 fold change (citarinostat),log2 fold change (silmitasertib),log2 fold change [5],log2 fold change [6],log2 fold change (entospletinib)
CDK12 (UniProt Q9NYV4),-0.002,0.005,0.06,0.01,0.005,0.089,-0.051,-0.081,0.179,-0.242,0.058
CBS (UniProt P35520),-0.008,0.006,-0.025,0.016,-0.033,-0.031,-0.058,-0.038,-0.027,0.027,0.016
CERT isoform 3 (UniProt Q9Y5P4),-0.323 (active),-0.103,-0.101,-0.045,-0.008,-0.025,0.065,0.034,0,-0.418 (active),0.019
CHERP (UniProt Q8IWX8),0.015,-0.054,-0.096,-0.095,0.129,0.099,-0.001,0.03,-0.121,-0.042,0.026
CSNK1D (UniProt P48730),-0.043,0.185,0.106,-0.02,-0.062,0,-0.025,0.054,0.107,0.173,0.109
CCAR2 isoform 2 (UniProt Q8N163),-0.056,-0.106,-0.013,-0.088,0.089,0.168,0.033,-0.039,-0.151,0.033,-0.014
COASY isoform 2 (UniProt Q13057),0,0.004,-0.138,-0.004,0.018,0.063,0.054,0.042,-0.004,-0.01,-0.076
COPS4 (UniProt Q9BT78),0.015,0.009,-0.032,0.036,0.01,0.027,0.031,-0.035,-0.01,0.027,0.003
CSE1L (UniProt P55060),-0.037,-0.067,-0.162,-0.071,0.05,0.015,0.058,0.035,-0.059,-0.018,-0.003
COQ7 (UniProt Q99807),-0.12,-0.009,-0.076,-0.007,0,-0.032,0.083,0.008,-0.002,0.015,0.026
CBX1 (UniProt P83916),0.02,-0.032,0.025,0.004,0.017,-0.036,-0.035,0.045,0.006,-0.034,0.066
CNN2 (UniProt Q99439),-0.029,-0.031,-0.104,-0.052,0.08,0.029,0.061,0.062,-0.062,-0.026,-0.011
CHP1 (UniProt Q99653),-0.1,0.014,-0.104,0.19,-0.012,-0.066,0.001,0.061,-0.054,0.011,0.044
CNN1 (UniProt P51911),-0.002,-0.07,-0.305,-0.023,0.018,-0.125,0.168,0.108,-0.008,-0.052,-0.067
CNDP2 (UniProt Q96KP4),-0.013,-0.035,-0.052,0.01,-0.015,-0.015,0.023,-0.065,-0.005,0.001,0.03
CCZ1 (UniProt P86791),0.036,-0.072,-0.33 (active),-0.077,0.006,0.013,-0.011,0.039,-0.01,-0.033,0.039
CLASP2 isoform 3 (UniProt O75122),0.018,-0.018,-0.147,-0.036,0.02,0.069,0.09,-0.033,-0.153,-0.055,-0.046
CLPX (UniProt O76031),0.01,0.011,-0.031,-0.01,-0.019,0.007,0.011,0.022,0.058,-0.05,-0.002
CDK9 isoform 2 (UniProt P50750),-0.05,-0.038,-0.057,0.22,0.005,0.102,-0.002,-0.015,0.152,-0.084,0.012
CDK13 (UniProt Q14004),-0.032,-0.007,-0.063,0.042,0,0.018,0.013,-0.018,0.035,-0.196,0.065
CNOT4 isoform 6 (UniProt O95628),0.033,-0.046,-0.074,-0.026,-0.009,0.052,0.038,0.023,-0.043,-0.037,-0.008
CA8 (UniProt P35219),0.035,-0.069,-0.167,-0.058,0.049,0.025,0.108,0.029,-0.142,-0.027,0.094
CES2 isoform 4 (UniProt O00748),0.116,0.017,-0.051,0.095,-0.083,-0.017,-0.083,0.076,0.027,-0.016,0.02
CEPT1 (UniProt Q9Y6K0),-0.065,-0.101,-0.215,-0.156,0.065,-0.078,-0.023,-0.014,-0.054,-0.085,0.033
CCNK isoform 4 (UniProt O75909),-0.053,-0.104,0.044,-0.091,-0.044,-0.021,-0.007,-0.046,0.006,-0.305 (active),0.037
CHEK1 (UniProt O14757),0.338 (active),-0.225,-0.209,-0.032,0.02,0.037,0.094,-0.011,-0.064,-0.276 (active),-0.057
CLSPN (UniProt Q9HAW4),-0.015,-0.009,-0.003,-0.013,-0.048,-0.028,0.026,0.053,-0.062,-0.086,0.057
